# Reference: paper PMC5540273 (PLoS ONE, 2017)
# Tests used:
# Conditions in all cases: concentration: 1 μM, replicates: in singlicate; n = 1
# [1] = test system: IRAK4
# [2] = test system: ITK
# [3] = test system: JAK1(JH1domain-catalytic)
# [4] = test system: JAK1(JH2domain-pseudokinase)
# [5] = test system: JAK2(JH1domain-catalytic)
# [6] = test system: JAK3(JH1domain-catalytic)
# [7] = test system: T1, JNK1
# T1 construct: gene MAPK8
# [8] = test system: T2, JNK2
# T2 construct: gene MAPK9
# [9] = test system: T3, JNK3
# T3 construct: gene MAPK10
# [10] = test system: KIT-autoinhibited
# [11] = test system: KIT
# [12] = test system: LATS1
# [13] = test system: LATS2
# [14] = test system: LCK
# [15] = test system: LIMK1
# [16] = test system: LIMK2
# [17] = test system: T4, LKB1
# T4 construct: gene STK11
# [18] = test system: T5, LOK
# T5 construct: gene STK10
# [19] = test system: LRRK2
# [20] = test system: LTK
# 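Note: KINOMEscan kinase panel screen.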
Structure (SMILES),%Inh [1],%Inh [2],%Inh [3],%Inh [4],%Inh [5],%Inh [6],%Inh [7],%Inh [8],%Inh [9],%Inh [10],%Inh [11],%Inh [12],%Inh [13],%Inh [14],%Inh [15],%Inh [16],%Inh [17],%Inh [18],%Inh [19],%Inh [20]
COc1ccccc1-c1ccc2c(NC(=O)C3CC3)n[nH]c2n1 [SB-711239],7%,0%,25%,0%,0%,13%,0%,9%,0%,0%,0%,28%,8%,10%,0%,5%,6%,0%,0%,4%
Cn1cncc1-c1ccc2ncnc(Nc3ccc(OCc4ccccc4)cc3)c2c1 [GW320571],2%,14%,18%,22%,0%,0%,18%,6%,4%,0%,28%,0%,0%,13%,18%,11%,0%,2%,21%,11%
CC(C)(C)c1ccc(C(=O)Nc2cn3cc(-c4cccnc4)ccc3n2)cc1,70%,24%,0%,45%,6%,2%,24%,0%,5%,0%,91.5%,23%,10%,8%,16%,20%,24%,79%,0%,19%
COc1cccc(NC(=O)NC2CCN(c3ccnc(Nc4ccc(F)cc4)n3)C2)c1 (centres unmarked) [GSK1379721],12%,0%,7%,0%,20%,0%,0%,4%,0%,0%,63%,0%,0%,1%,0%,5%,25%,0%,0%,0%
Cl.NC(=O)c1cccc(Nc2nccc(Nc3ccc(Oc4cccc(Cl)c4)c(Cl)c3)n2)c1 [GW659008],0%,0%,15%,0%,84%,0%,22%,20%,10%,0%,46%,0%,0%,68%,43%,4%,0%,15%,11%,0%
COc1cc(Nc2nccc(N3CCC(NC(=O)Nc4cc(C)ccc4C)C3)n2)cc(OC)c1OC (centres unmarked) [GSK1379762],16%,30%,5%,0%,76%,0%,24%,2%,11%,0%,78%,0%,0%,21%,20%,15%,0%,25%,22%,67%
Cc1c(O)cccc1Nc1ccnc2ccc(C(F)(F)F)cc12.Cl [GW466413],0%,0%,0%,0%,6%,0%,21%,4%,0%,0%,17%,0%,0%,73%,0%,0%,0%,0%,58%,28%
Cc1cccc(-c2nc(Nc3cccc(C(N)=O)c3)c3ccccc3n2)n1 [GW876019],4%,8%,0%,78%,12%,15%,0%,0%,0%,10%,0%,8%,0%,20%,0%,9%,0%,21%,73%,40%
O=C(Nc1n[nH]c2nc(-c3nccs3)c(Br)cc12)C1CCCC1 [SB-742609],39%,24%,16%,0%,23%,0%,38%,27%,17%,16%,7%,9%,0%,9%,19%,0%,0%,0%,35%,0%
Cc1cccc(-c2nc(Nc3ccc4[nH]ncc4c3)c3ccccc3n2)n1 [GW857175],18%,5%,18%,83%,22%,60%,36%,32%,31%,30%,3%,1%,50%,10%,6%,2%,14%,19%,15%,0%
